Measurements: PubChem BioAssay (NCI)
The panel holds about 83,000 compounds, 20% with a hit somewhere; the sample as a whole holds those more often.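 Step 1: grow cells in 96-well plates. Step 2: add test compound at a single concentration. Step 3: incubate 48 h. Step 4: record percent growth.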 Values without a mark were called inactive. Active and inactive are the calls of the source. The calls were made as follows: active = growth percent below 10; inactive = the rest.

Each compound was assayed on MDA-MB-468 breast (assay: NCI-60 one-dose screen, 48 h (100 = growth as untreated, 0 = no growth, -100 = all killed)). Settings: 10 µM unless noted.

How did the growth turn out when `Brc1ccc2[nH]cc(-c3nn4cc(-c5nccs5)nc4s3)c2c1` was run?
The growth was 51.2%.

With `COc1cc2c(c(OC)c1OC)C(=O)CC(c1cccc(C(=O)Nc3ccc(Br)cc3)c1)O2` (centres undefined) as the compound, how does the growth read?
Its growth is 30.5%.

For `C=C(C)[C@@H]1CC[C@]2(COCCCNCCC#N)CC[C@]3(C)[C@H](CC[C@@H]4[C@@]5(C)CC[C@H](OCCCNCCC#N)C(C)(C)[C@@H]5CC[C@]43C)[C@@H]12`, which growth is on record?
The growth was 8.32% (active).

With `C=CC(=O)N1CCN(c2ccc3cccc(NC(=O)c4cnc(C)cn4)c3n2)CC1` as the compound, how does the growth read?
Its growth is 1.58% (active).

`Cn1ccnc1C(=O)/C=C/c1ccc(CC(=O)Nc2ccc(Br)cc2)cc1` was tested. Which growth did it give?
Its growth is 0.947% (active).

For `Cc1[nH]c2ccccc2c(=O)c1CC=C(Cl)Cl`, which growth is on record?
The growth was -43.2% (active).

Which growth does the source give for `C#CCC#CCN1CCC[C@H]1C(=O)NCC(=O)OC` here?
Its growth is 99.1%.

For `COc1ccc(-c2nc(SCCC(C)C)nc(N/N=C\c3cccc([N+](=O)[O-])c3)c2C#N)cc1`, which growth is on record?
Its growth is 12.7%.

`COc1cc(CC#N)c([N+](=O)[O-])cc1OC` was tested. Which growth did it give?
The growth was 100%.

For `Nc1c(C(=O)Nc2ccccc2)sc2nc3c(cc12)CN(C(=O)OCc1ccccc1)CC3`, which growth is on record?
The growth was 63.8%.

How did the growth turn out when `NNC(=O)c1ccc(-n2nc(-c3ccccc3)c3ccccc32)cc1` was run?
Its growth is 38.3%.

`O=C(CCc1nnc(Cn2ccnc2)o1)c1nc2ccccc2[nH]1` was tested. Which growth did it give?
The growth was 108%.

With `c1ccc(Cc2nn3cc(-c4ccccc4)nc3s2)cc1` as the compound, how does the growth read?
Its growth is 101%.

For `C=C1C(=O)O[C@H]2[C@H]1CC/C(COC(=O)NCc1c[nH]c3ccccc13)=C\CC[C@@]1(C)O[C@@H]21`, which growth is on record?
The growth was 48%.
